Measured values published in PubChem BioAssay AID1117289 (Broad Institute, 2014).
Potency and affinity values are given separately. Records with an inconclusive call do not appear. Activity calls are given as the source filed them.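 The calls were made as follows: active = inhibitor whose fitted half-maximal dose is at most twice the top tested dose in every run; inconclusive = runs disagree, poor fit, or flat fit inhibiting 30 to 70%; inactive = every run inactive, flat, rising or too weak.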

Molecular target: Endoplasmic reticulum aminopeptidase 2 (Homo sapiens) (UniProt Q6P179)
Sequence (Q6P179 whole entry, looked up): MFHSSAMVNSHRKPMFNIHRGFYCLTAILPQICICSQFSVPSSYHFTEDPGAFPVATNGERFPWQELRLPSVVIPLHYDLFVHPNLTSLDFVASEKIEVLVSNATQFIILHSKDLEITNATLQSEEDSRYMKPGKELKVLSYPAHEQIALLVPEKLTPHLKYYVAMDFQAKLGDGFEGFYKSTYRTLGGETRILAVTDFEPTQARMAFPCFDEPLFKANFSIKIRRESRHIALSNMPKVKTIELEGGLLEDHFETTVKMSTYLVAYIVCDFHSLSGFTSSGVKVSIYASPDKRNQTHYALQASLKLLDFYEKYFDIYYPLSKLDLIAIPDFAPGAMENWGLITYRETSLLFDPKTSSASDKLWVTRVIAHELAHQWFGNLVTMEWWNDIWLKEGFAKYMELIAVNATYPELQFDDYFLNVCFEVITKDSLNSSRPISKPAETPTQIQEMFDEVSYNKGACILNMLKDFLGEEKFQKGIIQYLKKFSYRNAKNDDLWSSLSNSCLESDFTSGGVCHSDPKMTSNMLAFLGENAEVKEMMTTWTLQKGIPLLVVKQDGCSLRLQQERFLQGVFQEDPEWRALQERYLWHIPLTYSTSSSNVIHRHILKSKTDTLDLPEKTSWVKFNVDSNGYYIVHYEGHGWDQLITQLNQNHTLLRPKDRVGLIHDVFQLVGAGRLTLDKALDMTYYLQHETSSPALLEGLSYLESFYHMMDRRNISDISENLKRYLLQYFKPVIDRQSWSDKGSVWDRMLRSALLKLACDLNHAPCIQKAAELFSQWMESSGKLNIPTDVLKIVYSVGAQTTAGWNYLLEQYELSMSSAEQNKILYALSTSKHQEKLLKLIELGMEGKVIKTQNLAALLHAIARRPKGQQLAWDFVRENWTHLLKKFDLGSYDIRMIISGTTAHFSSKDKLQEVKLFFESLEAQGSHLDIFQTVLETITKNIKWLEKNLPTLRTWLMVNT
Assay: ERAP2 aminopeptidase inhibitors, dose response, selectivity assay for selective ERAP1 modulator project, biochemical, plate reader, dry powder, set 2 (AID 1117289)
Details: purified ERAP2, Arg-AMC hydrolysis fluorescence, 1 h; series mostly up to 50 µM; activity change, negative = inhibition: at the top concentration

Activity change, negative = inhibition, inactive:
COc1ccc(C(=O)O)cc1S(=O)(=O)N1CCN(c2ccc(C(F)(F)F)cc2N)CC1 25.1%
COc1ccc(C2=NN(c3ccc(C(=O)O)cc3)C(c3ccc(OC)c(OC)c3)C2)cc1 (centres undefined) 289% [at 6 µM]
COc1ccc(C(=O)O)cc1S(=O)(=O)Nc1cc(C(F)(F)F)ccc1N(C)C 33.6%
COc1ccc(C(=O)O)cc1S(=O)(=O)Nc1cc(C(F)(F)F)ccc1N1CCN(C)CC1 -3.47%
COc1ccc(C(=O)O)cc1S(=O)(=O)N(C)c1cc(C(F)(F)F)ccc1N1CCCCC1 2.48%
COc1ccc(C(=O)O)cc1S(=O)(=O)Nc1cc(C(F)(F)F)ccc1N1CCN(C(C)=O)CC1 31.4%
Cc1ccc(S(=O)(=O)Nc2cc(C(F)(F)F)ccc2N2CCCCC2)cc1C(=O)O -23.1%
O=C(O)c1ccc(Cl)c(S(=O)(=O)Nc2cc(C(F)(F)F)ccc2N2CCCCC2)c1 -2.09%
COc1ccc(C(=O)O)cc1S(=O)(=O)Nc1cc(C)ccc1N1CCCCC1 19.8%
O=C(O)c1cccc(S(=O)(=O)Nc2cc(C(F)(F)F)ccc2N2CCCCC2)c1 19.5%
COc1ccc(C(=O)O)cc1S(=O)(=O)Nc1cc(C(F)(F)F)ccc1N1CCOCC1 25%
Cc1ccc(C(=O)O)cc1S(=O)(=O)Nc1cc(C(F)(F)F)ccc1N1CCCCC1 -10.5%
COc1ccc(C(=O)O)cc1S(=O)(=O)Nc1ccc(N2CCCCC2)cc1C(F)(F)F 21.9%
COc1ccc(C(=O)O)cc1S(=O)(=O)Nc1cccc(N2CCCCC2)c1C(F)(F)F 27.3%
COc1ccc(C(=O)Nc2cccc(C(F)(F)F)c2)cc1S(=O)(=O)O 30%
COc1ccc(C(=O)O)cc1S(=O)(=O)Nc1cc(F)ccc1N1CCCCC1 13.2%
COc1ccc(C(=O)O)cc1S(=O)(=O)Nc1ccccc1N1CCCCC1 -9.84%
O=C(O)c1cc(F)cc(S(=O)(=O)Nc2cc(C(F)(F)F)ccc2N2CCCCC2)c1 -23.2%

outcome, inactive:
COc1ccc(C(=O)O)cc1S(=O)(=O)Nc1cc(C(F)(F)F)ccc1N1CCCCC1
